# Source: PubChem BioAssay AID1645870 (National Center for Advancing Translational Sciences (NCATS), 2021)
# Several values for one entry are separate records, joined by “and”; a condition that tells them apart may be missing. Equal entries are not always repeated. The whole screen tested about 59,000 compounds, of which about 1,500 (2.5%) were called active. Another 10% or so got no clear call; they are omitted. The sample holds actives, similar compounds and a random draw of the others, so the mix is not that of the screen. The call rests on the fitted dose curve; in most records, active means well fitted inhibition curve with a large enough effect; inconclusive means small, poorly fitted or top-dose-only effect; inactive means flat fitted curve, though single readings scatter. Where a structure was tested more than once in an assay, its records may differ in their call.
# Biological target: N-terminal Xaa-Pro-Lys N-methyltransferase 1 (Homo sapiens) (UniProt Q9BV86)
# Assay: Primary qHTS for Inhibitors of N-terminal methyltransferase 1 (NTMT1): MTaseGlo Assay; further: nearly all actives have a fitted effect of over 65% in size;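 on activity change, negative = inhibition: plate controls were DMSO vehicle for no effect and no enzyme for full effect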
# Conditions: NTMT1 MTase-Glo SAH luminescence, purified enzyme; series mostly up to 114 µM; activity change, negative = inhibition: at the top concentration
# Description: Assay Submitter (PI): Rong Huang Ph.D.
# Purdue University, West Lafayette, IN 47907
# The N-terminal methytransferase 1 is the first methyltransferase that methylates protein alpha-N-amines and plays an important role in regulating cell mitosis, chromatin interactions and DNA repair. It is observed to be over-expressed in various cancer patient tissues like malignant melanoma and colorectal cancer tissues. Knockdown of NTMT1 in cancer cells causes cell mitotic defects and enhances sensitivity to DNA damaging chemotherapeutics. […] These critical cellular processes in which NTMT1 is implicated, coupled with emerging links to cellular dysfunction, strengthen the inference that NTMT1 is a compelling novel anticancer target. Progress have been made in understanding the molecular properties of NTMT1 and the biological consequences of protein alpha-N-terminal methylation, but there are no specific small molecule probes available for NTMT1 to fully characterize its MTase activity. To address this unmet need, a panel of assay is created and established to enable quantitative high-throughput screening (qHTS) for novel, potent, and selective small molecule NTMT1 inhibitors. Two orthogonal qHTS that use different reagents (ThioGlo vs. MTaseGlo) are developed for primary robotic screening against the NCATS chemical library of more than 400,000 small molecules. Identified inhibitors are reacquired, validated, and further characterized.
# MTaseGlo Assay is a luminescence screen that measure the activity of methyltransferases based on the reaction product S-adenosyl homocysteine (SAH). The substrate SAM is converted to SAH upon enzyme activation. MTase-Glo reagent and detection solution convert SAH to ATP and measure the light from the luciferase reaction.
# Materials: NTMT1 enzyme, substrate SPKRIA, control peptide RCC1-6 is provided by the Huang laboratory.
# SEQUENCE No. (e.g., 1, 2, 3, etc.); […] (e.g., Cells, Incubation, Reagent, etc.); VALUE; DESCRIPTION
# 1; Enzyme; 3 uL; Dispense enzyme mixture (final concentrations of 125 nM NTMT1 and 100 uM SAM) into Greiner 1536-well white / solid bottom assay plate (Greiner Bio One, Monroe, NC).
# 2; Compounds; 23 nL; Compounds and controls were transferred via a Kalypsys Pin Tool (Wako USA) equipped with a 1536-slotted pin array (Wako Automation, Richmond, VA)
# 3; Incubation; 15 min; Incubate at room temperature
# 4; Substrate; 1 uL; Dispense 1 uL of substrate at final concentration of 1 uM. Buffer solution was dispensed in control wells. The assay plate was covered with metal lids.
# 5; Incubation; 30 min; Incubate at room temperature, protected from lights.
# 6; Reagent; 1 uL; Dispensed 5x MTase-Glo detection reagent (R) into the assay plate. The plate was covered with metal lids.
# 7; Incubation; 30 min; Incubate the assay plates at room temperature in the dark to allow for SAH to be converted to ADP.
# 8; Reagent; 5 uL; Dispense 5 uL of 1x MTase-Glo Detection Solution (R) to allow for ADP to be converted to ATP which was then detected with a luciferase reaction.
# 9; Centrifuge; 15 sec; Centrifuge the assay plate for 15 seconds at 1000 RPM.
# 10; Incubation; 30 min; Assay plates were incubation at room temperature in the dark.
# 11; Detection; Luminescence; Plates were read on ViewLux detector (PerkinElmer). Data were normalized to no-enzyme (0% activity) and no-inhibitor (DMSO; 100%) controls, and the resulting percent inhibition data were fitted to a 4-parameter Hill equation using GraphPad Prism.
# Potency means the concentration at half of the fitted maximal effect.
# Chain of N-terminal Xaa-Pro-Lys N-methyltransferase 1 (Homo sapiens) (Q9BV86 whole entry, looked up): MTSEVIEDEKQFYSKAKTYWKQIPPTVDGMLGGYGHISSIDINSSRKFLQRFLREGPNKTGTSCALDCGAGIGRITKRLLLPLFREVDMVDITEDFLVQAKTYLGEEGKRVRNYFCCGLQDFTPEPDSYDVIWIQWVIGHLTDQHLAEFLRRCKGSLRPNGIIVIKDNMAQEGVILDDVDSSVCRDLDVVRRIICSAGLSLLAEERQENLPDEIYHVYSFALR
Structure (SMILES),"activity change, negative = inhibition",Potency
O=C(NCc1ccc(Cl)c(Cl)c1)Nc1nnc(-c2ccncc2)s1,-20.2% (inactive),
CCN(CC)CCNc1ncnc2c1cnn2-c1cc(Cl)ccc1C,-7.62% (inactive),
N#Cc1ccccc1CNc1nc2ncc(Br)cc2[nH]1,11.6% (inactive),
Cc1nc(-c2ccccc2C(C)C)nc(NCc2ccc(-c3cccnc3)cc2)c1C,6.7% [at 57.5 µM] (inactive),
CN1CCOc2cc(S(=O)(=O)N3CCN(S(=O)(=O)c4c(F)cccc4F)CC3)cnc21,15.4% (inactive),
c1nc(N2CCOCC2)c2cc(-c3ccc4c(c3)OCO4)ccc2n1,,12.6 µM (active)
Cc1cc(-c2nnc3n2CCCCC3)c(C)n1-c1cccc(Cl)c1,-10.6% (inactive),
O=C(Nc1ccc(S(=O)(=O)N2CCC(c3nc4ccccc4s3)CC2)cc1)c1ccccc1F,7.07% (inactive),
COc1ccc(NC(=O)c2cnn3c(-c4ccccc4)cc(C)nc23)cc1,0.228% (inactive),
COc1cccc(C(=O)Nc2ccc3nc4n(c(=O)c3c2)CCCCC4)c1,,50.1 µM (active)
CCOc1cc(CCNC(=O)c2cc3sccc3n2Cc2ccccc2)cc(F)c1OCC,13.1% (inactive),
CCc1ccc(-c2nn3c(C)nnc3s2)cc1NC(=O)c1ccc(-c2cccc(Cl)c2)o1,-1.59% [at 57.5 µM] (inactive),
Cc1cc(C)n2ncc(C(=O)Nc3cccc(C#N)c3)c2n1,2.61% [at 29.8 µM] (inactive),
CN1C(=O)[C@@H](NC(=O)c2n[nH]c(Cc3ccccc3)n2)COc2ccccc21,19.5% (inactive),
N#CN1CCC(NC(=O)c2ccc(F)cc2)CC1,,inactive
NS(=O)(=O)c1ccc(NC(=O)C(=O)Nc2ccc3nc4n(c(=O)c3c2)CCCCC4)cc1,-7.26% (inactive),
CN(C)CC(=O)NC1CCCc2c1cnn2-c1ccc(F)cc1F (configuration not stated),16.2% (inactive),
O=C(O[C@@H]1Cc2c(O)cc(O)cc2O[C@H]1c1cc(O)c(O)c(O)c1)c1cc(O)c(O)c(O)c1,,44.7 µM (active)
Cc1ccc(OCCn2c(CCNC(=O)c3ccccc3C(F)(F)F)nc3ccccc32)cc1,7.93% (inactive),
Cc1c(Cl)cccc1S(=O)(=O)Nc1nc(CCN2CCOCC2=O)cs1,1.44% (inactive),
COCC1CCCN(C(=O)CC(c2ccc3c(c2)OCO3)c2c(O)cc(OC)cc2OC)C1 (configuration not stated),8.9% [at 228 µM] (inactive),
NC(=O)C1CCN(c2nc(-c3cccc(F)c3)cs2)CC1,-0.0933% (inactive),
COc1ccc(-c2cncc(NC(=O)c3cccs3)c2)cc1OC,-13% (inactive),
Oc1ccccc1-c1nc2ccc(Cl)cn2c1Nc1ccc2c(c1)OCCO2,8.59% (inactive),

Structure (SMILES),"activity change, negative = inhibition",Potency
COc1cc(NS(=O)(=O)c2ccc(C)cc2)ccc1C(=O)Nc1nc(-c2ccccc2)cs1,4.46% (inactive),
COc1ccc(C2Nc3ccccc3C(=O)N2Cc2ccc(Cl)cc2)cc1COc1ccc(NC(C)=O)cc1 (configuration not stated),32.5% (inactive),
Fc1ccc(Cl)cc1-c1nc(Nc2ccncc2)c2nccnc2n1,,inactive and 39.8 µM (active)
NC(=O)C1CCN(c2cc(-c3ccc4c(c3)OCCCO4)ncn2)CC1,-0.544% [at 57.5 µM] (inactive),
Cc1cccc(C2N=C(Nc3nc4ccccc4o3)NC3=C2C(=O)CCC3)c1 (configuration not stated),15.6% (inactive),
CC(C)(C)C1CCc2c(sc(NC(=O)c3ccccc3F)c2C(=O)N2CCCCC2)C1 (configuration not stated),-4.14% (inactive),
CCN(CCCNC(=O)c1cc2c(=O)n(CC)c3ccccc3c2s1)Cc1ccccc1,,79.4 µM (active)
Fc1cc(Nc2nc(-c3ccncc3)nc3ccccc23)ccc1-c1ccc(F)c(F)c1F,-0.911% (inactive),
COc1ccc(C2=Nn3c(nnc3-c3ccccc3F)SC2)cc1OC,8.76% (inactive),
CCCn1c(-c2ccc(F)cc2)nc2c(NCC3CCCN3CC)nc(C)nc21 (configuration not stated),-15.7% (inactive),
O=S(=O)(NCC1CN(S(=O)(=O)c2ccc3c(c2)OCCO3)C1)c1c(F)cccc1F,3.97% (inactive),
Cc1ccc(OCCn2c(CCNC(=O)Cc3cccc4ccccc34)nc3ccccc32)cc1,-12.6% (inactive),
COc1ccc2c(c1)Cc1sc(NC(=O)c3ccccc3Br)nc1-2,,50.1 µM (active)
COc1ccc(CC(=O)Nc2ccc(-c3nc4ccccc4s3)c(C)c2)cc1,1.27% (inactive),
CCOc1ccc(CCNC(=O)c2cnon2)cc1OCC,12.9% (inactive),
Oc1c(Cl)cc(Cl)c(Cl)c1Cc1c(O)c(Cl)cc(Cl)c1Cl,,31.6 µM (active)
CN(CC(F)(F)F)c1nc(NCc2ccc(-c3cccnc3)cc2)c2ccccc2n1,25.3% (inactive),
O=C(CNC(=O)c1ccccc1)OC(C(=O)Nc1cc([N+](=O)[O-])ccc1F)c1ccccc1 (configuration not stated),9.09% (inactive),
Cc1cn(CCN2CCN(c3ccccc3-c3cc(C#N)cc(C(=O)NCCCN4CCCC4)c3)CC2)c2ccccc12,,50.1 µM (active)
N#Cc1ccc(NC(=O)Nc2nnc(-c3ccncc3)s2)c(Cl)c1,1.48% (inactive),
O=S(=O)(Nc1cccc2ccccc12)c1ccc(NCc2ccc(Br)cc2O)cc1,-10.4% (inactive),
COc1cc2c(cc1OC)CN(CCc1ccc(-n3nnc(-c4cc(OC)c(OC)cc4NC(=O)c4cc(=O)c5ccccc5o4)n3)cc1)CC2,-7.78% [at 1.07 µM] (inactive),
Cc1ccc(S(=O)(=O)NC(N)=NCCC[C@@H](NC(=O)CNC(=O)c2ccccc2)C(=O)Nc2cc(C(F)(F)F)ccc2Cl)cc1,2.85% (inactive),
